Shown are actives, neighbours in structure and some others; about 1.9% of the full set was active somewhere.
Vif imaging: inhibitors of HIV Vif. inhibition, % at 7.49 µM. HEK293T cells, Vif self-association by quenched fluorescence, imaging, 24 h. hit rate 0.35% among 340,000; in the data active = inhibition above about 50%, passing the limit was not always enough; inconclusive = no clear call, values can overlap the other calls; inactive = below about 31%
Bfl-1 A1 inh: inhibitors of the anti-apoptotic protein A1, read as caspase activation. MEF A1-2A-BIM cells, Caspase-Glo 3/7 luminescence, 3 h; percent of clofoctol response, vehicle zero. caspase activation, % (concentration not given with the values). hit rate 0.066% among 330,000. AID 2462;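 active = over half of replicate activation scores above 10%, or exactly half above 10 with the replicate mean above 10; inconclusive = replicate mean below 10 yet half the replicates above 10; inactive = over half of replicates below 10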
Neddylation inh: blocks human cullin neddylation; P61081+Q13564; TR-FRET cullin neddylation, biochemical; inhibition, % at 25 µM; hit rate 0.58% among 360,000; AID 651699; in the data active = inhibition above about 36%
Target sequence (P61081 whole entry, looked up): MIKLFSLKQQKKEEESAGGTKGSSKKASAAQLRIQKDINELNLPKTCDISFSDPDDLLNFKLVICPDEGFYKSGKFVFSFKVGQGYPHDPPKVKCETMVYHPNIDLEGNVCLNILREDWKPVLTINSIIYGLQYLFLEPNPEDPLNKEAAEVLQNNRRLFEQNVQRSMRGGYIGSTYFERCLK
Target sequence (Q13564 whole entry, looked up): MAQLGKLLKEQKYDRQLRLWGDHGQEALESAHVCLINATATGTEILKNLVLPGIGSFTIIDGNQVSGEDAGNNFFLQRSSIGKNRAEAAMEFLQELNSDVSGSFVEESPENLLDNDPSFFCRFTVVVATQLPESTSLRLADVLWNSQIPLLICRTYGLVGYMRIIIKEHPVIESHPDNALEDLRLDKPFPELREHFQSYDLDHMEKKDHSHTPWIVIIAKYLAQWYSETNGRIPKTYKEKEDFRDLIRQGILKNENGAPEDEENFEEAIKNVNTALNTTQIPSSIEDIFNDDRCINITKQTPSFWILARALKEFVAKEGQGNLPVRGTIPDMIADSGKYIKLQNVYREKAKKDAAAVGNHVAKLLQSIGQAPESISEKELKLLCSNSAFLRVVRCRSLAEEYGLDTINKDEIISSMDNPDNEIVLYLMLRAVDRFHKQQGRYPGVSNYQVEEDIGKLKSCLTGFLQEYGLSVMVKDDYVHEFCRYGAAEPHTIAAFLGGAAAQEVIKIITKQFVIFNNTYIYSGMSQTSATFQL
GSIS activator: GLuc luminescence reporter in INS-1E cells, primary screen for activators of glucose-dependent secretion of insulin; INS-1E GLuc reporter insulin secretion, 2-3 h; hit rate 0.61% among 370,000; activation, % at 16.6 µM;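 active = lowest replicate activation of at least 40%, so every replicate reaches that level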;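 note: 0% = median of neutral control wells and 100% = median of IBMX positive control wells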
dFosB act: enhances mouse delta FosB homodimer DNA binding | P13346 | purified delta FosB, TAMRA-CDK5 oligo fluorescence polarization; percent of positive-control signal above neutral wells | activation, % at 25 µM | hit rate 0.99% among 340,000;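 active = mean activation above about 17%, with every replicate also reaching it, limit read from the data, passing the limit was not always enough; inconclusive = only one of the two conditions met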
Neddyl inh conf: confirmation of human cullin neddylation inhibitors; shares compounds with Neddylation inh; TR-FRET cullin neddylation biochemical assay; calls only at 25 µM; hit rate 13% among 1,800; AID 652217; in the data active = inhibition above about 40%;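 note: neddylation substrate is the cullin 1 ring ligase complex with SKP2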
Active calls of the source: *.

For C[C@@H]1CN([C@H](C)CO)C(=O)Cc2cc(NC(=O)CCN3CCOCC3)ccc2O[C@H]1CN(C)C(=O)Nc1ccc(F)cc1 the results were GSIS activator 17.
Screening Cn1ncc2cc3c(Nc4ccc(Cl)cc4)cccc3nc21 returned Neddylation inh 57*, GSIS activator -39 and Neddyl inh conf active.
For Cc1ccc(C(C(=O)NCC2CCCO2)N(C(=O)c2snc(C(N)=O)c2N)c2ccc(F)cc2)o1 (stereo not drawn) the results were Vif imaging -2, Bfl-1 A1 inh 1, Neddylation inh 53*, GSIS activator 8, dFosB act -9 and Neddyl inh conf active.
Screening Cc1ccc(S(=O)(=O)Nc2ccc3c4c(cccc24)CC3)c(C)c1 returned Vif imaging 3, Bfl-1 A1 inh -2, Neddylation inh -1 and dFosB act 0.
`CNC(=O)c1ccc(-c2ccc(F)cc2)s1` gave Vif imaging -1, Bfl-1 A1 inh -3, Neddylation inh 20, GSIS activator 22 and dFosB act -3.
For CNc1ccc(Br)cc(C(=O)/C=C/c2cccc(Cl)c2Cl)c1=O the results were Vif imaging -3, Neddylation inh 6, GSIS activator -18 and dFosB act -9.
Screening COc1cccc(-c2cc(C(F)(F)F)nc(-n3cc(C)cn3)n2)c1 returned Vif imaging 89*, Bfl-1 A1 inh 0, Neddylation inh 28, GSIS activator -4 and dFosB act -17.
COc1ccc(OCCn2cc(/C=C(\C#N)C(=O)NCc3ccco3)c3ccccc32)cc1 was read as Vif imaging 0, Bfl-1 A1 inh 0, GSIS activator -1 and dFosB act -11.
CCOC(=O)CN(c1ccccn1)S(=O)(=O)c1ccccc1 was read as Vif imaging -9, Bfl-1 A1 inh 0 and dFosB act 3.
Cc1ccn2cc(-c3cccc(NS(C)(=O)=O)c3)nc2c1 was read as Vif imaging -1, Bfl-1 A1 inh 0, Neddylation inh 44*, GSIS activator 10, dFosB act 4 and Neddyl inh conf inactive.
`COc1ccc2cc3cc(C(=O)NCCc4ccc(OC)c(OC)c4)oc3nc2c1` gave Vif imaging -41, Bfl-1 A1 inh -1, Neddylation inh 53*, dFosB act -8 and Neddyl inh conf active.
`O=C(N/N=C/c1cnc(N2CCCCC2)s1)c1ccc(Cl)cc1` gave Vif imaging -8, Bfl-1 A1 inh 0, Neddylation inh 46*, GSIS activator 1, dFosB act 0 and Neddyl inh conf active.
For COc1ccc(C(=O)Nc2ccc(NC(=O)c3cccs3)cc2)cc1Cl the results were Vif imaging -3, Bfl-1 A1 inh 0, Neddylation inh 40*, GSIS activator -4, dFosB act inconclusive and Neddyl inh conf inactive.
`CCN(CC)CCNC1=NCCn2c1cc1cc(OC)ccc12` gave Vif imaging inconclusive, Bfl-1 A1 inh 0 and dFosB act 16.
`CS(=O)(=O)c1ccc(Cl)c(NC(=O)COC(=O)CCCN2C(=O)c3cccc4cccc(c34)C2=O)c1` gave Vif imaging 2, Bfl-1 A1 inh 0, Neddylation inh 50*, GSIS activator 4, dFosB act -3 and Neddyl inh conf inactive.
CSc1ccc(/C=C(\NC(=O)c2ccc(C)cc2)C(=O)Nc2cccc(C)c2)cc1 was read as Vif imaging 0, Bfl-1 A1 inh 1, Neddylation inh 54*, GSIS activator -2, dFosB act -8 and Neddyl inh conf inactive.
Cc1ccc(S(=O)(=O)Nc2ccc3c(c2)C(=O)N([C@H](C)CO)C[C@H](C)[C@H](CN(C)Cc2ccc(C(=O)O)cc2)O3)cc1 was read as GSIS activator 2.
Cc1cc(N/N=C/c2ccccc2)nc(NCc2ccccc2)n1 was read as Vif imaging 0, Bfl-1 A1 inh -1, Neddylation inh -2, GSIS activator -23 and dFosB act 38*.
Screening C(=N\Nc1nc(Nc2ccccc2)nc(Nc2ccccc2)n1)/c1ccncc1 returned Vif imaging 2, Bfl-1 A1 inh 0, Neddylation inh 0, GSIS activator 11 and dFosB act 14.
`CCOc1ccc(CCNC(=O)/C=C/c2ccco2)cc1OCC` gave Vif imaging -4, Bfl-1 A1 inh 0, Neddylation inh 4, GSIS activator 18 and dFosB act -6.
Screening COc1ccc(C)cc1NC(=O)Nc1cccc(C)c1 returned Vif imaging -1, Bfl-1 A1 inh -3, Neddylation inh 9, GSIS activator -3 and dFosB act 0.
C[C@@H]1CN([C@@H](C)CO)C(=O)c2cc(NC(=O)Nc3cccc4ccccc34)ccc2O[C@@H](C)CCCCO[C@H]1CN(C)C(=O)Cc1ccccc1 was read as GSIS activator 7.
C[C@H](CO)N1C[C@H](C)[C@@H](CN(C)Cc2ccc3c(c2)OCO3)OCCCC[C@H](C)Oc2ccc(NC(=O)Cc3ccccc3)cc2C1=O was read as GSIS activator -18.
For COc1ccc2[nH]c(=O)c(CN(Cc3nnnn3Cc3ccccc3)CC3CCCO3)cc2c1 (stereo not drawn) the results were Vif imaging -6, Bfl-1 A1 inh 1, Neddylation inh 46*, dFosB act -1 and Neddyl inh conf inactive.
For COc1ccc(C(=O)/C=C/C(=O)N(CC(=O)NC2CCCCC2)Cc2cccs2)c(O)c1 the results were Vif imaging 7, Bfl-1 A1 inh 26*, Neddylation inh 15, GSIS activator -3 and dFosB act -19.
For N#Cc1nc(-c2ccccc2)oc1N1CCN(C(=O)c2ccco2)CC1 the results were Vif imaging 1, Bfl-1 A1 inh 2, Neddylation inh 42*, GSIS activator 16, dFosB act -4 and Neddyl inh conf inactive.
`COc1ccc(CCNC(=O)CSc2ccccn2)cc1OC` gave Vif imaging 2, Bfl-1 A1 inh 0, Neddylation inh 6, GSIS activator 11 and dFosB act 3.
`CCS(=O)(=O)N1CC(=O)N2[C@H](C1)[C@H](c1ccc(C#Cc3cccc(F)c3)cc1)[C@@H]2CO` gave GSIS activator -18.
For Cc1cc2[nH]c3ccccc3c2c(C)n1 the results were Vif imaging -2, Bfl-1 A1 inh 0, Neddylation inh 40*, GSIS activator 14, dFosB act -3 and Neddyl inh conf inactive.
CN(C)CCCNc1c2c(nc3cc(-c4cccc(F)c4)nn13)CCC2 was read as Vif imaging 3, Bfl-1 A1 inh 1, Neddylation inh 43*, GSIS activator 1, dFosB act -8 and Neddyl inh conf inactive.
Cc1ccc(NC(=O)c2ccc(OC(=S)N3CCOCC3)cc2)cc1 was read as Vif imaging -7, Bfl-1 A1 inh 1, Neddylation inh 40*, dFosB act -6 and Neddyl inh conf inactive.

High-throughput results deposited in PubChem BioAssay by several laboratories.
